# Compound activity from PubChem.
# VACV mCherry inh: vaccinia inhibition (mCherry reporter). Potency, µM (series often up to 36.5 µM), for inactives: at the highest dose activity change, negative = inhibition, actives largely listed as inhibitors. actives 0.63% (n = 310,000). Vaccinia virus mCherry reporter infection, fluorescence. AID 720579; calls by dose curve; tested in A549 cells; also: nearly all actives have a fitted effect of over 35% in size
# VACV Venus inh: inhibitors of vaccinia virus (Venus reporter); Vaccinia virus Venus reporter expression, fluorescence; actives 0.46% (n = 330,000); AID 720580; Potency, µM (titrated, usually from 36.5 µM), for the others: at the highest dose activity change, negative = inhibition, most hits filed as inhibitors; calls by dose curve; tested in A549 cells; also: nearly all actives have a fitted effect of over 30% in size
# Sm TGR block: S. mansoni TGR enzyme inhibition; Q962Y6; purified TGR, DTNB reduction, TNB absorbance 405 nm; Potency, µM (top dose mostly 114 µM), for the others: at the top dose activity change, negative = inhibition, usual class: inhibitors; actives 3% (n = 360,000); active = well fitted inhibition curve with a large enough effect; inconclusive = small, poorly fitted or top-dose-only effect; inactive = no such curve, though single readings can be large or run the other way; also: nearly all actives have a fitted effect of over 60% in size
#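 TGR 20 nM + NADPH 100 uM (dispensed conc.), cpd preinc 15 min RT; start with NADPH (500 uM addition) then DTNB (15 mM addition). Kinetic TNB absorbance, 405 nm filter. Four-parameter Hill fit across titration.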
# FMDV antiviral: foot and mouth disease virus antiviral activity; FMDV antiviral cell-based qHTS; Potency, µM (top dose mostly 57.9 µM), inactives show top-dose activity change, negative = inhibition, actives largely listed as inhibitors; actives 1.2% (n = 410,000); AID 1159524; calls by dose curve; tested in HEK293T cells; also: read-out not given here; nearly all actives have a fitted effect of over 45% in size
# Lassa entry inh: Lassa virus entry inhibition | Lassa virus pseudotype entry inhibition, cell reporter | Potency, µM (series often up to 37.9 µM), for the others: at the highest dose activity change, negative = inhibition, hits mostly inhibitors | actives 1.2% (n = 300,000) | AID 540256; calls by dose curve; tested in HEK293 cells; also: nearly all actives have a fitted effect of over 50% in size
# Marburg entry inh: Marburg virus entry inhibition; Marburg virus pseudotyped entry inhibition, cell reporter; Potency, µM (top dose mostly 37.8 µM), inactives show at the highest dose activity change, negative = inhibition, usual class: inhibitors; actives 1.8% (n = 300,000); AID 540276; calls by dose curve; tested in HEK293 cells
# Numbers without * were called inactive; i = inactive; u = inconclusive; x = no result given; ! = repeats disagree; [ ] = another dose, or the depositor's remark. Compounds with a hit are over-represented: about 5.4% of the library has one in this group of screens. % is scaled to controls: 0 for no effect and ±100 for the full control effect; potency is read from the fitted curve at half-maximal effect.
SMILES,VACV mCherry inh,VACV Venus inh,Sm TGR block,FMDV antiviral,Lassa entry inh,Marburg entry inh
CC(=O)c1ccc2c(c1)N(CCCN(C)C)c1ccccc1S2,u,u,x,-26%,x,x
COc1cc(Br)cc(/C=N/NC(=O)Cc2ccc(C(F)(F)F)cc2[N+](=O)[O-])c1O,20µM*,13µM*,-4%,-23%,u,u
COc1ccc(NC(=O)c2ccco2)cc1NC(=O)c1ccc(OC(C)C)cc1,-9%,-7%,-1%,6%,-26%[46.1 µM],-14%[46.1 µM]
O=C(Nc1ccc(S(=O)(=O)N2CCCCC2)cc1)c1ccc(Cl)nc1,x,x,x,40µM*,x,x
CCn1cc(S(=O)(=O)c2cc(C)cc(C)c2)c(=O)c2cc(F)c(N3CCN(c4ccccc4)CC3)cc21,-17%,-27%,6%,2%,-3%[46.1 µM],x
CCCCCn1c(=N)n(CC(O)COc2cccc(C)c2)c2ccccc21 (configuration not stated),10µM*,10µM*,1%,u,u,u
Cc1cccc(-n2nc3c(c2NC(=O)c2ccco2)CS(=O)C3)c1C (configuration not stated),i,-13%,0%,10%,-1%,0%[46.1 µM]
CN1CCCC(CNC(=O)c2cnn(-c3ncc4c(n3)-c3ccccc3CC4)c2C2CC2)C1 (configuration not stated),-19%,-1%,x,-10%,x,x
CCC1CN2CCc3cc(OC)c(OC)cc3C2CC1CC1NCCc2cc(OC)c(OC)cc21 (configuration not stated),2.2µM*,2.5µM*,x,0%,x,x
COc1cn(CC(=O)Nc2c(C)cc(C)cc2C)c(CN2CCCCC2)cc1=O,-6%,-14%,-1%,-2%,2%[46.1 µM],x
NC1=NC(=Nc2ccccc2)c2ccccc21,u,u,-29%,u,13µM*,u
Cc1ccc(CNC(=O)C2CCC(CNc3nc(=S)[nH]c4ccccc34)CC2)cc1 (configuration not stated),-14%,-10%,1%,-24%,-14%,3.5µM*
CCC(Sc1nc2c(sc3ccccc32)c(=O)n1CCc1ccc(OC)c(OC)c1)C(=O)N(CC)CC (configuration not stated),u,-25%,-1%,-6%,u,x
CCN(C(=O)CSc1nc2ccccc2nc1Cc1cccc(OC)c1)c1cccc(C)c1,-7%,-13%,4%,-24%,7.1µM*,x
COc1ccccc1[C@@]1(CC(=O)N2CCOCC2)CCO[C@@H](C(C)C)C1,x,x,x,x,x,-1%
CCOC(=O)CCN1C(=O)[C@@H]2[C@H]3[C@H](O)[C@H](O)CC(=NNC(=O)OCc4ccccc4)[C@@H]3CC[C@H]2C1=O,x,x,x,x,-34%[14.3 µM],29%[14.2 µM]
COc1ccc(-c2n(CC(=O)OC3CC(C)CCC3C(C)C)c3ccccc3[n+]2C)cc1 (configuration not stated),u,u,u,5µM*,u,u
O=[N+]([O-])c1c(Nc2ccccc2O)cc(Cl)c2nonc12,-24%,u,0.63µM*,10µM*,u,u
Cc1occc1C(=O)NCc1cccc(CNC(=O)c2ccoc2C)c1,x,x,40µM*,22%,22%,8%
Cc1ccc(NC(CC(=O)c2ccccc2)C(=O)O)cc1Cl (configuration not stated),u,-12%,0.79µM*,-16%,x,x
COC(=O)C1=C(C)N(CCc2ccc(OC)c(OC)c2)C(=O)/C1=C\N(C)C,-15%,-9%,7.9µM*,-23%,11%,0%[46.1 µM]
COC(=O)c1cc2oc(C)cc2n1Cc1cccc(Cl)c1,-17%,-16%,-21%,-1%,x,-17%[46.1 µM]
CCOc1ccc(C2c3c(oc4cc(C)c(C)cc4c3=O)C(=O)N2CCCN2CCOCC2)cc1 (configuration not stated),-12%,0%,-15%,0%,x,-3%
O=C(Nc1cccc(Cl)c1)c1c(NC(=O)C(F)(F)F)sc2c1CCCC2,13µM*,u,u,u,u,x
CCOc1cccc2sc(N3CCN(C(=O)c4ccc5c(c4)CCCC5)CC3)nc12,-21%,-14%,11%,u,u,x
SMILES,VACV mCherry inh,VACV Venus inh,Sm TGR block,FMDV antiviral,Lassa entry inh,Marburg entry inh
COc1ccc(/C=C/c2cc(-c3ccc(C)cc3)o[n+]2C)cc1,u,u,-8%,2.8µM*,u,u
Fc1ccccc1N1CCN(c2ncnc3[nH]ncc23)CC1,-12%,8%,-30%,u,10µM*,5µM*
Clc1ccccc1CN1CCN(/N=C/C=C\c2ccco2)CC1,-2%,3%,50µM*,12%,9%,u
N#CC12COC3(CCCCC3C1(C#N)C#N)OC2=N (configuration not stated),-14%,0%,18µM*,28µM*,1%,u
O=C(O)c1cccc(NC(=O)c2ccccc2)c1,x,x,x,-6%,x,x
NNc1nnc2c3cc(F)ccc3n(CCc3ccccc3)c2n1,u,-2%,-10%,-10%,u,10µM*
CC(C)c1cnc2c(c1SCC(=O)NCc1ccccc1)c(=O)n(C)c(=O)n2C,-11%,-15%,1%,2%,-11%[46.1 µM],x
CCN(Cc1ccncc1)Cc1ccc2c(c1)CN(C(=O)c1ccc(C)cc1)CCO2,-6%,5%,x,-8%,x,x
CCOC(=O)CN1C(=O)S/C(=C/c2ccc(N3CCCCC3)o2)C1=O,-6%,66%,-9%,-6%,-11%,19%
O=C1CCSC2(C(=O)N(Cc3ccccc3)c3ccccc32)N1c1ccccc1 (configuration not stated),-22%,-16%,-5%,-29%,-17%[46.1 µM],x
COc1ccc(N2CCN(c3oc(/C=C/c4cc(OC)c(OC)c(OC)c4)nc3C#N)CC2)cc1,-18%,-18%,-2%,-11%,-17%[46.1 µM],11%[46.1 µM]
CCCCn1cc(S(=O)(=O)c2ccc(CC)cc2)c(=O)c2cc(F)c(N3CCCC(C)C3)cc21 (configuration not stated),-7%,-18%,0%,-2%,u,x
C=C1C(=O)C23C(O)C1CCC2C12CCCC(C)(COC(C)=O)C1C(O)C3(O)OC2 (configuration not stated),2.5µM*,4µM*,x,3.5µM*,11µM*,u
CCOC(=O)COc1ccccc1/C=C\[N+](=O)[O-],u,u,11µM*,14µM*,13µM*,16µM*
O=C(/C=C/Nc1ccc(F)cc1F)c1ccc(Br)cc1,-9%,-6%,x,13%,7.1µM*,u
O=C(COC(=O)/C=C/c1ccc(Br)o1)NC1CCCCC1,x,x,13µM*,-11%,x,x
CCN(CC)c1ccc(C(=O)NNC(=O)CCl)cc1,-6%,-9%,20µM*,4%,u,-21%[46.1 µM]
CN(CCCC1CCCC1)C(=O)CC1C(=O)NCCN1Cc1cccc(F)c1F (configuration not stated),-21%,-15%,28µM*,-26%,3%,3%
COc1ccc(C2=C(C)C(N3CCC(C(=O)Nc4cc(C)ccc4C)CC3)=NS2(=O)=O)cc1,u,u,-13%,-19%,-6%[46.1 µM],x
COc1ccc2c(c1)c1ncn(Cc3ccco3)c(=O)c1n2C,u,-30%,40µM*,-20%,-14%,u
Cc1ccc(S(=O)(=O)C(CNC(=O)C(=O)NCc2ccc(Cl)cc2)c2ccco2)cc1 (configuration not stated),-12%,-11%,u,-9%,4%[46.1 µM],x
Cc1ccc(C(=O)NCc2ccco2)cc1S(=O)(=O)Nc1cccc(C)c1C,x,x,-21%,-101%,u,21µM*
